Where “and” joins values, the source holds several entries; their conditions need not be identical. Equal values may be shown once. Screen size: about 140,000 compounds; about 80 (0.06%) were called active. No stated cut-off is given here; in the data, active means displacement above about 50%; inactive means the rest. This excerpt belongs to a sample that is enriched for actives.
Molecular target: Heat shock 70 kDa protein 1A (Homo sapiens) (UniProt P0DMV8)
Test: Hsp70 inhibitors, probe displacement, primary screen, biochemical, fluorescence polarization (AID 583);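 further: plate controls were vehicle for no effect and reference ligand for full effect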
Settings: mP, at 20 µM, hits give high values

Heat shock 70 kDa protein 1A (Homo sapiens), sequence (P0DMV8 whole entry, looked up): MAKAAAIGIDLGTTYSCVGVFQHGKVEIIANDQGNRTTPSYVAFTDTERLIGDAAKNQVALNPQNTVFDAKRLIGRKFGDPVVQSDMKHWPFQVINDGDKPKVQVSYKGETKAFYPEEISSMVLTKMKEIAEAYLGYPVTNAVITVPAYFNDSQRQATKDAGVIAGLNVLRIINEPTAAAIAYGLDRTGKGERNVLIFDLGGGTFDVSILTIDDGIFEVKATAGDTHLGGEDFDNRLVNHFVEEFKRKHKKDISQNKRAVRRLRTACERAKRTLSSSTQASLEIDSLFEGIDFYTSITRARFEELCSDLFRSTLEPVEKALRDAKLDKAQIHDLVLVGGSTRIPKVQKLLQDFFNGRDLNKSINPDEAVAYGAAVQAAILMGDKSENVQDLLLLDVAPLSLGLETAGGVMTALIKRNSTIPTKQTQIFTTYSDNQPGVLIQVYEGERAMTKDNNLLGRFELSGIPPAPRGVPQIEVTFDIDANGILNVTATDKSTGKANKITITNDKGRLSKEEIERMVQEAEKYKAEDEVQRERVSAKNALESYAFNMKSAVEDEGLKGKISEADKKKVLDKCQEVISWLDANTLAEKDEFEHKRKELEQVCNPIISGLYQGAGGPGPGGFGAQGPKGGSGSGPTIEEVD

displacement, active:
C=CCN1C(=O)/C(=C\c2ccc(OCc3ccccc3Cl)cc2)SC1=S 56.5%
O=C(O)C1Nc2c(cccc2[N+](=O)[O-])C2C=CCC12 (stereo not given) 76.9%
CCOC(=O)c1c(C)nc(C)nc1NC(=O)c1ccccc1 85.3%
CCOC(=O)C(=O)Nc1ccc(NC(C)=O)cc1 56.6%
Cc1ccc(-c2cc(C(=O)N/N=C/c3cccc([N+](=O)[O-])c3)[nH]n2)cc1 78.2%
CCOc1ccc(N2C(=O)/C(=C/c3ccc(I)o3)C(=O)NC2=S)cc1 96.7%
N#Cc1c(NC(=O)CCN2C(=O)c3ccccc3C2=O)sc2c1CCCC2 72.6%
O=C(O)c1ccc(-c2ccc(/C=C3\SC(=S)N(c4ccc([N+](=O)[O-])cc4)C3=O)o2)cc1 55.5%
O=C1NN(c2cccc(Cl)c2)C(=O)/C1=C\c1ccc(-c2cccc(C(=O)O)c2)o1 55.5%
C=CCN1C(=O)/C(=C\c2ccc([N+](=O)[O-])o2)C(=O)NC1=S 95.9%
O=C1C2CC=C(c3ccccc3)CC2C(=O)N1c1ccc(Br)cc1 (stereo not given) 60.4%
COc1ccc(Cn2c(C)nc3c(c2=O)c2nc4ccccc4nc2n3Cc2ccco2)cc1 69.5%
COCCOC(=O)c1ccc(NC(=O)COc2ccc(C)c(C)c2)cc1 86.3%
Cc1ccc(C)n1-c1cc(C(=O)O)ccc1Cl 89.5%
NC1=NC(=O)/C(=C/c2ccc(-c3cc([N+](=O)[O-])ccc3Cl)o2)S1 75.9%

displacement, inactive:
CC1(C)OC(=O)C(=Cc2ccc(-c3ccc(Cl)cc3Cl)o2)C(=O)O1 -3.2%
O=[N+]([O-])c1ccc(O)c(-c2cc(C(F)(F)F)nc(-c3ccccc3)n2)c1 4.6%
CC(Oc1ccc2c3c(c(=O)oc2c1)CCCC3)C(=O)c1ccccc1 (stereo not given) 2.3%
CC(NC(=O)c1c(NC(=O)c2ccco2)sc2c1CCCCC2)c1ccccc1 (stereo not given) -6%
COc1cccc(C(=O)NC2CC3CCCC(C2)N3CC(=O)Nc2ccc(N(C)C)cc2)c1 (stereo not given) 2.7%
C=CCN1C(=O)/C(=C\c2ccc(-c3ccc([N+](=O)[O-])cc3)o2)C(=O)NC1=S 2.8%
CCOC(=O)C(=O)Nc1ccc(C(N)=O)cc1 -0.8%
CCCOc1c(Cl)cc(/C=C2/SC(=S)NC2=O)cc1OC 1.3%
O=C1NN(c2ccc(F)c(Cl)c2)C(=O)/C1=C\c1ccc(-c2cccc(C(=O)O)c2)o1 5.7%
O=C(c1ccc(N2CCN(C(=O)c3ccccc3F)CC2)cc1)c1cccc(F)c1 -2.9%
O=C(CN(Cc1ccco1)C(=O)CNS(=O)(=O)c1ccccc1)NC1CCCCC1 5.9%
CCOc1ccc(C(=O)Nc2ccc(NC(=O)c3ccccc3Cl)cc2)cc1Br -4.2%
Oc1c(Cl)cc(Cl)cc1Sc1cc(Cl)cc(Cl)c1O 7.6%
O=C(c1coc(=O)c(Br)c1)N1CCCc2ccccc21 6.5%
Cc1c(C#N)c2nc3ccccc3n2c(=O)/c1=C\c1c(O)n(-c2ccc(Br)cc2)[nH]c1=O 24.7%
COC(=S)N/C(=N/S(=O)(=O)c1ccc(Cl)cc1)c1ccccc1 0.8%
CCOc1cccc(=O)c2c(C)oc(C)c12 28% and 19.3%
O=C1NC(=S)N(c2ccccc2F)C(=O)/C1=C/c1ccc(Sc2ccccc2)o1 0.9%
COc1ccc(C2c3c(oc4ccccc4c3=O)C(=O)N2CC2CCCO2)cc1 (stereo not given) -2.4%
O=C(NC1CC2CCCC(C1)N2C(=O)NC1CCCCC1)c1ccccc1 (stereo not given) 0.4%
Cc1cc(NC(=O)c2ccc(-c3cccc(Cl)c3)o2)ccc1NC(=O)c1ccco1 -0.3%
O=C(O)CCN1C(=O)/C(=C/c2ccc(-c3ccc([N+](=O)[O-])cc3)o2)SC1=S 1.7%
Cc1cc(C)c(C(=O)CSc2n[nH]c(=O)n2C2CC2)cc1C 0.8%
O=c1oc2c(O)c(O)ccc2c2c1CCC2 1.2%
O=C(O)c1cccc(N2C(=O)c3ccc(Br)cc3C2=O)c1 -5.6%
Cc1ccc(C)n1-c1ccc(CC(=O)O)cc1 23.3%
CCN1CCN(P2(=O)C=C(c3ccccc3)OC(c3ccccc3)=C2)CC1 1.1%
Cc1ccc(C(=O)O/N=C(\N)c2ccccn2)cc1 0.2%
CCOC(=O)c1c(C)nc(-c2ccccc2)nc1NC(=O)c1ccccc1 -1.8%
O=C(NCC(O)c1ccccc1)C(=O)NC1CC1 (stereo not given) -1.2%
C=CCN1C(=O)/C(=C\c2ccc(I)o2)C(=O)NC1=S 0.9%
Cc1ccc(/C(N)=N/OC(=O)c2ccccc2F)cc1 2.5%
CCOc1ccc(N(CC(=O)NC2CCCCC2)S(=O)(=O)c2ccc(Cl)cc2)cc1 2.4%
Cc1ccc(-c2ccccc2)n1-c1ccccc1C(=O)O 5.6%
O=C(COc1ccc(Cl)cc1Cl)NNC(=O)CN1C(=O)/C(=C/c2ccc(Cl)cc2Cl)SC1=S 0.4%
Cc1ccccc1-n1c(O)c(C=C2C=CC=N2)c(=O)[nH]c1=S 44.3%
COc1ccc(N2C(=O)NC(=O)/C(=C\c3cccc(OC)c3OC)C2=O)cc1 -4.3%
Cc1cc(=O)[nH]c(SCC(=O)Nc2ccc(S(N)(=O)=O)cc2)n1 4.4%
CC(NS(C)(=O)=O)C(c1cccs1)N1CCN(Cc2ccccc2)CC1 (stereo not given) 3.1%
O=C(c1ccc(N2CCN(C(=O)c3ccccc3)CC2)cc1)c1cccc(F)c1 -1.2%
COc1cc(NC(=O)c2ccc3c(c2)OCCO3)ccc1NC(=O)c1ccco1 -0.4%
Cc1cc(I)c2c(c1)C1C=CCC1C(C(=O)O)N2 (stereo not given) 23.8%
Cc1cc(Br)cc2c(N=Nc3cccc4cccnc34)c(O)n(C)c12 3.2%
N#C/C(=C\c1ccc(-c2cccc(Cl)c2Cl)o1)C(=O)NCc1ccco1 -2.5%
O=C(Nc1ccccc1)c1ccccc1C(=O)N1CCCCC1 4.4%
Cc1ccc(C)n1-c1sccc1C(=O)O 24.9%
Cc1ccc(/C(N)=N/OC(=O)c2ccc(Br)cc2)cc1 1.1%
O=C(Nc1ccc2c(c1)OCCO2)c1cnc2ccccn2c1=O 0.6%
CC(C)(C)NC(=O)c1cccc(N2C(=O)c3cccc([N+](=O)[O-])c3C2=O)c1 1.9%
O=C(Cn1ncc2c1-c1ccccc1OC2)Nc1nc2ccccc2s1 0%
COc1ccccc1C=C1C(=O)NC(=S)N(c2ccccc2F)C1=O 4%
CCOc1ccc(N2C(=O)/C(=C/c3ccc(N(CC)CC)o3)C(=O)NC2=S)cc1 -73.8%
O=C1NC(=O)N(c2ccccc2F)C(=O)/C1=C/c1ccc(OCc2cccc(C(=O)O)c2)cc1 0.2%
NC1=NC(=O)/C(=C\c2ccc(-c3ccc([N+](=O)[O-])cc3)o2)S1 -5.8%
CCCCOc1ccc(N2C(=O)C3CC(C)=C(C)CC3C2=O)cc1 (stereo not given) 0.2%
Cc1ccc(NC(=O)c2ccccc2NC(=O)Cc2cccs2)cc1C 3.6%
CC(C)(C)NC(=O)CN1CCC(O)(c2ccc3c(c2)OCO3)CC1 5.2%
O=C(O)C1Nc2c(C(=O)N3CCOCC3)cccc2C2C=CCC12 (stereo not given) 17.9%
CC(C)Oc1c(I)cc(I)cc1/C=C(/C#N)c1nc2ccccc2[nH]1 -0.1%
Cc1cc(NC(=O)CN2CCN(c3ccccc3F)CC2)nc2c1c(=O)oc1ccccc12 1.7%
CC(Sc1ccc2nnc(-c3ccc(F)cc3)n2n1)C(=O)O (stereo not given) -5.3%
Cc1ccc(NC(=O)CSc2nnc(-c3ccccc3Br)o2)cc1C -2.9%
Cn1cccc1/C=C1/C(=O)NC(=S)N(c2cccc(Cl)c2)C1=O 37.8%
O=C(Cn1c(=O)n(CC2CCCO2)c(=O)c2ccccc21)N1CCN(c2ccccc2)CC1 (stereo not given) 4.1%
CCOC(=O)c1[nH]cnc1C(=O)Nc1ccccc1 0%
COc1cccc(CN(CC2CCCO2)S(=O)(=O)c2ccc(S(=O)(=O)NCC3CCCO3)cc2)c1OC (stereo not given) -2.5%
O=C(c1coc(=O)c(Br)c1)N1CCOCC1 7.3%
CN(C)c1ccc(/C=C2\NC(=O)c3ccccc3C2=O)cc1 2.7%
O=S(=O)(c1cc(Cl)cc(Cl)c1O)c1cc(Cl)cc(Cl)c1O 8.8%
COc1ccc(N2C(=O)C3C(C2=O)N2CCCN2C3c2ccc(Cl)cc2)cc1 (stereo not given) 2.3%
Cc1c(C(=O)O)cccc1-n1c(=O)c2cc3c(=O)n(-c4cccc(C(=O)O)c4C)c(=O)c3cc2c1=O -1.1%
O=C(N/N=C/c1cccc([N+](=O)[O-])c1)c1cc(-c2ccc(Cl)cc2)n[nH]1 4.6%
Cc1ccc(-c2ccccc2)n1-c1ccc(Cl)c(C(=O)O)c1 -4%
N#CCOc1ccccc1/C=N/c1sc2c(c1C#N)CCCC2 -0.5%
COc1cccc(C(=O)CSc2nnc(COc3cccc4cccnc34)o2)c1 3.7%
NC1=NC(=O)/C(=C/c2ccc(-c3ccc([N+](=O)[O-])cc3Br)o2)S1 44.5%
CC(=O)c1ccc(-n2c(C)ccc2C)cc1 6.4%
COC(=O)c1ccc(/C=C2\SC(=S)N(C(Cc3ccccc3)C(=O)O)C2=O)cc1 (stereo not given) -0.2%
Cc1cccc(OCC(=O)N2CCN(C(=O)c3cccs3)CC2)c1 -2.2%
N#Cc1c(NC(=O)CCCN2C(=O)c3ccccc3C2=O)sc2c1CCCC2 2.9%

Source: PubChem BioAssay AID583 (Sanford-Burnham Center for Chemical Genomics, 2007)
